# Laboratory results taken from PubChem BioAssay.
# Activity calls are given as the source filed them.
# Tested on: not listed separately
# Assay: change in splice reporter luminescence, either direction, cell-based, HEK293, spliceosome inhibition project, primary screen (AID 1101);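 further: HEK293 cells carrying a splicing-competent luciferase reporter gene; test concentration not given here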
# Conditions: HEK293 splicing luciferase reporter, 24 h, higher = more signal, called active from +8 up or from −8 down
row,Compound,z-score
1,C=CC[C@]1(C(=O)NCC(O)CO)N=C(c2ccc(OCCCO)cc2)O[C@H]1c1ccccc1 (stereo partly drawn),0.164 (inactive)
2,C=CCC(OC(C)=O)[C@@H]1[C@@H](N(Cc2cc3ccccc3o2)C(=O)c2ccc(C)cc2)c2cc(OCCCO)ccc2N1C(=O)c1ccc2ccccc2n1 (stereo partly drawn),-0.178 (inactive)
3,CC(C)NC(=O)[C@@]1(Cc2ccccc2I)c2ccccc2C(=O)N(C2CCCCC2)[C@H]1c1ccc(CO)cc1,0.129 (inactive)
4,C=C[C@H](OC)[C@@H](OC(=O)Nc1ccc(SC)cc1)c1ccc(OC)c(O)c1,-1.84 (inactive)
5,CCc1cccc(NC(=O)O[C@H]2[C@H](OC(=O)Nc3ccccc3)[C@@H](OC(=O)Nc3ccccc3)[C@@H](OC)O[C@@H]2CO)c1,-0.0187 (inactive)
6,COCCOC(=O)N1C(=O)[C@@]2(c3cc(C#CCC(C(=O)OC)C(=O)OC)ccc31)[C@H](C(=O)N1CCN(c3ncccn3)CC1)[C@H]1C(=O)O[C@H](c3ccccc3)[C@H](c3ccccc3)N1[C@@H]2c1ccc(O)cc1,-1.15 (inactive)
7,COc1ccc(-c2cc3c(c(-c4ccccc4)n2)[Si](C(C)C)(C(C)C)O[C@H]3c2ccccc2)cn1,0.96 (inactive)
8,CCC(=O)[C@]12O[C@@]3([C@@H]4C(=O)OCC[C@@H]41)N(Cc1ccccc1)C(C)=C(C(=O)OC)[C@@H](c1ccccc1)N3C2=O,-1.15 (inactive)
9,CO[C@@H]1COC(=O)[C@H](C)NC(=O)CC=C[C@@H](C)[C@H](NS(=O)(=O)c2ccc(C)cc2)COC(=O)CC=C[C@@H]1C,-0.373 (inactive)
10,CC(=O)Nc1ccc([C@H]2[C@H](C)CC[C@H]3C(=O)N4[C@@H](CC[C@@H](C)[C@@H]4c4ccc(NC(C)=O)cc4)C(=O)N32)cc1,0.209 (inactive)
11,C=CCN(C(=O)C1N(c2ccc(CCO)cc2)C(=O)C2C(C(=O)O)C3C=CC21O3)C(C)(C)C (stereo not drawn),-1.32 (inactive)
12,CO[C@H]1COC(=O)[C@H](C)NC(=O)CC=C[C@@H](C)[C@H](NS(=O)(=O)c2ccc(C)cc2)COC(=O)[C@@H](OCc2ccccc2)C=C[C@@H]1C,-0.138 (inactive)
13,COCCCNC(=O)[C@@]1(Sc2ccc(C)cc2)CC(=O)N(Cc2cc(C(F)(F)F)cc(C(F)(F)F)c2)[C@@H]1c1ccc(CO)cc1I,-1.26 (inactive)
14,CO[C@H]1COC(=O)CC=C[C@H](C)[C@@H](OC)COC(=O)[C@H](Cc2ccccc2)NC(=O)CC=C[C@@H]1C,-1.34 (inactive)
15,COCCOC(=O)N1C(=O)[C@@]2(c3cc(C#CCCO)ccc31)[C@H](C(=O)N1CCCCCCC1)[C@H]1C(=O)O[C@H](c3ccccc3)[C@H](c3ccccc3)N1[C@@H]2c1ccc(O)cc1,-1.15 (inactive)
16,Cc1ccc(N2C(=O)c3ccccc3[C@@H](C(=O)NCc3ccccc3)[C@@H]2c2ccc(CO)cc2)nc1,-1.47 (inactive)
17,O=C1C2C=CC(C(O)C(c3ccccc3)c3ccccc3)N(Nc3ccc([N+](=O)[O-])cc3)C2C(=O)N1c1ccccc1 (stereo not drawn),0.597 (inactive)

# Molecular target: Fibroblast growth factor 10 (Homo sapiens) (UniProt O15520)
# Sequence (O15520 whole entry, looked up): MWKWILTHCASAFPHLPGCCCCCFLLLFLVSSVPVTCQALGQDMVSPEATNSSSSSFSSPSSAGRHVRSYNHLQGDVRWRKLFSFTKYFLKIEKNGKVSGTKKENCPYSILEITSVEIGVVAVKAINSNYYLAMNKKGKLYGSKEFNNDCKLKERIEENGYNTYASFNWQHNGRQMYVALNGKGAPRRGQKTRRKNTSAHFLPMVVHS
# Assay: compounds binding fibroblast growth factor 10 – biochemical, small-molecule microarray, 635 nm fluorescence, primary screen (AID 1102)
# Conditions: FGF10 binding, fluorescence 635 nm, higher = more signal
row,Compound,composite z-score
1,CO[C@H]1COC(=O)[C@@H](C)COC(=O)[C@H](Cc2ccccc2)NC(=O)CC=C[C@H]1C,0.457
2,C=CCC(OC(C)=O)[C@@H]1[C@@H](N(Cc2cccc3ccccc23)C(=O)c2ccc(C)cc2)c2cc(OCCCO)ccc2N1C(=O)c1ccc(-c2ccccc2)cc1 (stereo partly drawn),-0.162
3,CC(C)[C@H]1NC(=O)[C@@]23C(=O)N[C@@H](Cc4ccccc4)C2[C@H](C)[C@@]2(C)O[C@H]2C3/C=C/C/C=C\CNC(=O)[C@H](C)NC1=O (stereo partly drawn),0.392
4,CO[C@H]1COC(=O)[C@@H](Cc2ccccc2)NC(=O)[C@@H](C)COC(=O)CC=C[C@@H]1C,0.42
5,CN1CCC(CCCO)=CC1C1CC1 (stereo not drawn),0.59
6,CC(C)[Si]1(C(C)C)OCc2cc(C3CC3)nc(-c3ccccc3)c21,-0.395
7,O=C1c2ccccc2[C@](Cc2ccccc2I)(C(=O)O)[C@H](c2ccc(CO)cc2)N1C1CCCCC1,1.28
8,C[C@@H]1NC(=O)CC=C[C@@H](C)[C@@H]2C=C[C@H](O)[C@@H](COC(=O)[C@H](C)NC(=O)CC=C[C@@H](C)[C@@H]3C=C[C@H](O)[C@@H](COC1=O)O3)O2,0.544
9,C=CCc1cccc([C@@H]2[C@@H](C)CC[C@H]3C(=O)N4[C@H](c5cccc(CC=C)c5)[C@@H](C)CC[C@H]4C(=O)N23)c1,0.756
10,C=CC[C@@]12N=C(c3ccc(OCCCO)cc3)O[C@@H]1c1ccccc1CN(Cc1ccccc1)C2=O,0.623
11,COc1ccc([C@H]2C[C@H]3C(Br)=C[C@]2(OC)C(=O)[C@]32CO2)cc1,1.05
12,C=CCOC(=O)[C@@H]1[C@H]2C(=O)O[C@H](c3ccccc3)[C@H](c3ccccc3)N2[C@H](c2ccc(OCCOC(=O)[C@H]3C[C@H]4C(=O)N5CCC[C@H]5C(=O)N4[C@H]3c3ccc(O)cc3)cc2)[C@@]12C(=O)Nc1ccccc12,0.883
13,CC(=O)NCCCC[C@@H]1NC(=O)[C@@H]2C[C@H](C(=O)NCc3ccc(F)cc3)[C@H](c3cccc(OCCO)c3)N2C1=O,0.0733
14,O=C(CS)NCCCCCNC(=O)[C@H]1C[C@H]2C(=O)N3CCC[C@H]3C(=O)N2[C@H]1c1ccc(O)cc1,-0.0763
15,C=C(COC)/C(=C/C[C@H](OC(C)=O)c1ccc(OCCO)cc1)c1cnc2ccccc2c1,0.741
16,COc1cc([C@@H]2N[C@H](C(=O)O)Cc3c2[nH]c2ccccc32)cc(OC)c1OC,0.644
17,C=CC[C@@]1(C(=O)N2CCOCC2)N=C(c2ccc(OCCCO)cc2)O[C@@H]1c1ccccc1,0.293
18,COCCOC(=O)N1C(=O)[C@@]2(c3cc(C#CC4=CCCCC4)ccc31)[C@H](c1ccc(O)cc1)N1[C@H](c3ccccc3)[C@H](c3ccccc3)OC(=O)[C@H]1[C@@H]2C(=O)N1CCCCCCC1,0.603

row,Compound,composite z-score
1,COCCOC(=O)N1C(=O)[C@@]2(c3cc(C#CC4=CCCCC4)ccc31)[C@H](C(=O)NC[C@H](O)c1ccccc1)[C@H]1C(=O)O[C@H](c3ccccc3)[C@H](c3ccccc3)N1[C@@H]2c1ccccc1OCCO,0.533
2,C=CC[C@]1(C(=O)NCC(O)CO)N=C(c2ccc(OCCCO)cc2)O[C@H]1c1ccccc1 (stereo partly drawn),-0.159
3,C=CCC(OC(C)=O)[C@@H]1[C@@H](N(Cc2cc3ccccc3o2)C(=O)c2ccc(C)cc2)c2cc(OCCCO)ccc2N1C(=O)c1ccc2ccccc2n1 (stereo partly drawn),-0.146
4,CC(C)NC(=O)[C@@]1(Cc2ccccc2I)c2ccccc2C(=O)N(C2CCCCC2)[C@H]1c1ccc(CO)cc1,1.1
5,C=C[C@H](OC)[C@@H](OC(=O)Nc1ccc(SC)cc1)c1ccc(OC)c(O)c1,-0.337
6,CCc1cccc(NC(=O)O[C@H]2[C@H](OC(=O)Nc3ccccc3)[C@@H](OC(=O)Nc3ccccc3)[C@@H](OC)O[C@@H]2CO)c1,1.54
7,COCCOC(=O)N1C(=O)[C@@]2(c3cc(C#CCC(C(=O)OC)C(=O)OC)ccc31)[C@H](C(=O)N1CCN(c3ncccn3)CC1)[C@H]1C(=O)O[C@H](c3ccccc3)[C@H](c3ccccc3)N1[C@@H]2c1ccc(O)cc1,0.589
8,COc1ccc(-c2cc3c(c(-c4ccccc4)n2)[Si](C(C)C)(C(C)C)O[C@H]3c2ccccc2)cn1,0.22
9,CCC(=O)[C@]12O[C@@]3([C@@H]4C(=O)OCC[C@@H]41)N(Cc1ccccc1)C(C)=C(C(=O)OC)[C@@H](c1ccccc1)N3C2=O,0.0848
10,CO[C@@H]1COC(=O)[C@H](C)NC(=O)CC=C[C@@H](C)[C@H](NS(=O)(=O)c2ccc(C)cc2)COC(=O)CC=C[C@@H]1C,0.0743
11,CC(=O)Nc1ccc([C@H]2[C@H](C)CC[C@H]3C(=O)N4[C@@H](CC[C@@H](C)[C@@H]4c4ccc(NC(C)=O)cc4)C(=O)N32)cc1,1
12,C=CCN(C(=O)C1N(c2ccc(CCO)cc2)C(=O)C2C(C(=O)O)C3C=CC21O3)C(C)(C)C (stereo not drawn),-1.86
13,CO[C@H]1COC(=O)[C@H](C)NC(=O)CC=C[C@@H](C)[C@H](NS(=O)(=O)c2ccc(C)cc2)COC(=O)[C@@H](OCc2ccccc2)C=C[C@@H]1C,0.0808
14,COCCCNC(=O)[C@@]1(Sc2ccc(C)cc2)CC(=O)N(Cc2cc(C(F)(F)F)cc(C(F)(F)F)c2)[C@@H]1c1ccc(CO)cc1I,-0.511
15,CO[C@H]1COC(=O)CC=C[C@H](C)[C@@H](OC)COC(=O)[C@H](Cc2ccccc2)NC(=O)CC=C[C@@H]1C,-0.0885
16,COCCOC(=O)N1C(=O)[C@@]2(c3cc(C#CCCO)ccc31)[C@H](C(=O)N1CCCCCCC1)[C@H]1C(=O)O[C@H](c3ccccc3)[C@H](c3ccccc3)N1[C@@H]2c1ccc(O)cc1,0.494
17,Cc1ccc(N2C(=O)c3ccccc3[C@@H](C(=O)NCc3ccccc3)[C@@H]2c2ccc(CO)cc2)nc1,0.329
18,O=C1C2C=CC(C(O)C(c3ccccc3)c3ccccc3)N(Nc3ccc([N+](=O)[O-])cc3)C2C(=O)N1c1ccccc1 (stereo not drawn),1.04
